Assay outcomes (PubChem BioAssay)
Sampled rows, rich in hits. Any-hit rate of the full collection: about 11%.
Luciferase inh: blocks purified firefly luciferase enzyme activity; P08659; purified P. pyralis luciferase, luminescence, biochemical; Potency, µM (titrated, usually from 115 µM), actives largely listed as inhibitors; 2.5% of 76,000 active; AID 1347043; further: nearly all actives have a fitted effect of over 65% in size
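FLuc 10nM, D-luciferin 10uM, ATP 10uM, Mg acetate 10mM, Tris acetate pH 7.5, Tween/BSA; cpd qHTS; enzyme added last; CCD luminescence.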
NIH3T3 tox: kills NIH 3T3 cells; NIH 3T3 viability, CellTiter-Glo ATP luminescence, 48-72 h; 4.3% of 94,000 active; Potency, µM (top dose mostly 96.7 µM), for inactives: at the top dose activity change, negative = cytotoxicity, usual class: inhibitors; AID 1345082; further: nearly all actives have a fitted effect of over 55% in size
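Cells were seeded at 400 per well, treated with pin-transferred compound, and kept 48 or 72 hr at 37 °C before CellTiter-Glo addition and luminescence imaging of cellular ATP.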
NPR1 antag: antagonists of human natriuretic peptide receptor Npr1; Potency, µM (top dose mostly 46.3 µM), without a hit: at the top dose activity change, negative = inhibition, hits mostly inhibitors; P16066; 1.6% of 76,000 active; AID 1347048; HEK293 hNpr1 GloSensor cGMP, ANP-stimulated luminescence; calls by dose curve; further: nearly all actives have a fitted effect of over 60% in size
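HEK293 cells stably expressing human Npr1 and cGMP GloSensor pGS-40F, loaded 2 h with 2% GloSensor reagent, given compound 30 min at room temperature. Luminescence read before and 20 min after 0.1 nM hNppA.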
HEK cytotox: cytotoxic compounds in HEK 293 cells; HEK 293 viability, ATP luminescence (CellTiter-Glo), 48-72 h; Potency, µM (highest dose often 115 µM), inactives show top-dose activity change, negative = cytotoxicity, actives largely listed as inhibitors; 6.6% of 94,000 active; further: nearly all actives have a fitted effect of over 60% in size
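Cells seeded first (HEK 293, 250 cells/well), then compound added by pintool. Incubation ran 48 or 72 hr at 37 degree Celsius. CellTiter-Glo was added and luminescence imaged after 10 min at room temperature.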
* = called active by the depositor; i = inactive; ? = inconclusive; . = not tested or not shown; [ ] = another dose, or the depositor's remark. Unless noted, the call rests on the fitted dose curve; in most records, active means well fitted curve in the direction sought with a large enough effect; inconclusive means small, poorly fitted or top-dose-only effect, or another doubt; inactive means no such curve, though single readings can be large; an effect the other way counts as inactive or inconclusive. On the % scale 0 is the no-effect control and ±100 the full control effect; potency means the concentration at half of the fitted maximal effect.

SMILES | Luciferase inh | NIH3T3 tox | NPR1 antag | HEK cytotox
Cc1ccc(NC(=O)Nc2ccc(C)n(CC(=O)Nc3ccc(C)cc3C)c2=O)cc1 | ? | 1.5% | -2.9% | -4.8%
O=C(NCc1cccc(Cl)c1)c1noc(-c2ccc(F)cc2)n1 | i | 25.1µM* | 2.7% | ?
CCc1noc(-c2cccn3c(CNC(=O)Cc4ccccc4C)nnc23)n1 | i | -7.1% | 2.2% | -8.3%
O=C(CCc1ccnc(N2CCCC2)c1)N1CCN(c2cccc(Cl)c2)CC1 | i | ? | -14.9% | 31.6µM*
CCc1ccc(CNC(=O)c2cc3n(n2)CC(c2ccc(Cl)cc2)OC3)cc1 (stereo not drawn) | i | 39.8µM* | ? | ?
Cc1nnc2ccc(N3CCN(S(=O)(=O)c4cccs4)CC3)nn12 | . | -21.0% | . | -5.2%
N#Cc1cccc(CN2CCc3nc(C(=O)NCc4ccncc4)oc3CC2)c1 | i | -25.6%[138 µM] | -25.7%[70.6 µM] | ?
COc1ccc(CN2CCOc3nc(-c4cc(F)cc(F)c4)ncc3C2=O)cc1 | i | ? | -24.1%[70.6 µM] | ?
COc1ccc(-c2nccc3c(=O)cc(N4CCOCC4)oc23)cn1 | i | ? | 6.1%[70.6 µM] | -9.9%[172 µM]
O=Cc1ccccc1-c1ccc(OC(F)(F)F)cc1 | . | ? | . | -26.1%[287 µM]
COc1cccc(C(=O)N2CCN(c3ccc4ncc(-c5cccc(C(F)(F)F)c5)n4n3)CC2)c1 | . | 11.2µM* | . | ?
COc1cc(OC)cc(C(=O)N2CCC(Cc3nc(-c4cccc(OC)c4)no3)CC2)c1 | i | ? | ? | 44.7µM*
COC(=O)[C@@H]1Cc2c([nH]c3ccccc23)[C@H]2C[C@@H](NCCNC(C)=O)C[C@@H](c3ccc(C)cc3)N21 | i | 28.2µM* | -12.1% | 28.2µM*
O=C(NCc1cccnc1)c1ccc2nnc(-c3ccc(OC(F)(F)F)cc3)n2c1 | . | -15.3% | . | -2.8%
CC(C)(C)CC(=O)N1CCN2C(=O)c3cc(-c4ccc(Cl)cc4)ccc3NC(=O)[C@H]2C1 | i | ? | -13.7% | 39.8µM*
c1cncc(CN2CCC[C@H]2c2nc(-c3ccnc(N4CCCC4)c3)no2)c1 | i | ? | -1.7%[70.6 µM] | ?
COCc1nnc(C2CC3(CCN(C(=O)c4ccnn4C)CC3)CN2C)o1 (stereo not drawn) | . | i | . | -4.5%
Cc1noc(C)c1-c1cc2c(cc(C)n2C)c(-c2ccccc2)n1 | i | 50.1µM* | 1.3%[70.6 µM] | ?
Cc1noc2c(NCCN(C)C)cc(-c3cccc(C(F)(F)F)c3)nc12 | i | 31.6µM* | 4.9%[70.6 µM] | 31.6µM*
CCc1cccc(NC(=O)Cn2c(-c3cccc(Cl)c3)nc(C)c(CCO)c2=O)c1 | i | ? | -5.3% | 39.8µM*
CN(C)CCNC(=O)C[C@@H]1CCNC[C@@H]1Cc1cc(CN(C)Cc2ccccc2)on1 | i | -3.4%[174 µM] | -0.3%[70.6 µM] | -2.6%[172 µM]
COc1ccc(NC(=O)N2CCCC(Cn3c(C4CC4)nc4cccnc43)C2)cc1Cl (stereo not drawn) | i | ? | -9.8% | 70.8µM*
COc1ccc(-c2cnc3[nH]cc(CC(=O)NC4CCOCC4)c3c2)cc1 | ? | 25.1µM* | 3.6%[70.6 µM] | ?
O=C(NCc1ccc(Cl)cc1)c1cc(-c2ccc(F)cc2)c2nncn2n1 | . | -34.3% | . | -28.7%
Cc1cc(F)ccc1-c1[nH]nc2ncc(-c3cnn(C)c3)nc12 | i | -24.4%[138 µM] | -2.1%[70.6 µM] | ?
SMILES | Luciferase inh | NIH3T3 tox | NPR1 antag | HEK cytotox
Cc1noc(C)c1-c1cc2cc(C(C)C)oc2c(N2CCN(C)CC2)n1 | i | ? | -0.8%[70.6 µM] | ?
COc1ccccc1NC(=O)Nc1ccc(-c2nnc3n2CCCC3)cc1 | i | -27.8% | 5.4% | ?
CC1(C(=O)NCc2cccnc2)CCCc2cnc(Nc3ccccc3F)nc21 (stereo not drawn) | i | ? | 2.4%[70.6 µM] | ?
Cc1cccc(CC(=O)NC2CCN(c3cc(-c4cccs4)[nH]n3)C2)c1 (stereo not drawn) | i | ? | -16.1% | 35.5µM*
O=C(NCc1ccccc1)c1ccc2nnc(-c3cc(C(F)(F)F)cc(C(F)(F)F)c3)n2c1 | . | ? | . | 39.8µM*
COc1ccc(-n2nc3n(c2=O)CCN(C(=O)c2ccccc2)C3)cc1 | . | -27.5% | . | -18.5%
COc1ccc(C(=O)NC2CCN(c3nccc(Nc4ccccc4OC)n3)CC2)cc1 | . | -6.2% | . | -17.6%
O=c1cc(-c2ccccn2)oc2c(Nc3ccccc3)nccc12 | i | ? | -17.2%[70.6 µM] | ?
COc1cccc(Cn2c(=O)c3ccnn3c3ccc(C(=O)NCCCN(C)C)cc32)c1 | i | 35.5µM* | -1.8% | 39.8µM*
COc1cccc(-c2cc3c(=O)n(CCNC(=O)c4ccoc4)ccn3n2)c1 | ? | -13.2% | -21.2% | 44.7µM*
Cn1ncc2c(C(=O)NCCCc3ccccc3)cc(-c3ccccc3)nc21 | . | -12.7% | . | ?
COC(=O)NC1CCN(Cc2cccc(-c3ccc(SC)cc3)c2)CC1 | . | 31.6µM* | . | ?
COc1ccccc1Nc1ccnc(N2CCCC2C(=O)N(C)C)n1 (stereo not drawn) | . | -11.2% | . | 2.5%
Nc1nc(C2CC(N)C2)cc(N2CCCN(Cc3cccs3)CC2)n1 (stereo not drawn) | i | ? | 4.8% | 44.7µM*
O=C(NCc1cccc(Cl)c1)c1cnc2c(c1)N(C(=O)CCc1ccccc1)CCC2 | i | 100µM* | -17.7%[70.6 µM] | ?
O=C(N[C@H]1CCN2C(=O)c3cc(/C=C/c4ccccc4)ccc3NC(=O)[C@H]12)c1cnccn1 | ? | -28.7%[174 µM] | -9.4%[70.6 µM] | ?
O=C(NC1CCCN(c2ccc3nnc(-c4ccccc4)n3n2)C1)c1ccc(Cl)nc1 (stereo not drawn) | . | ? | . | 28.2µM*
COc1cccc(C(=O)NCCNC(=O)c2ccc(-c3cccc(C(F)(F)F)c3)cc2)c1 | . | -23.8% | . | ?
CN(C)C(=O)c1nc(-c2ccc(Cl)cc2)c2ccccn12 | ? | ? | 7.3%[70.6 µM] | 100µM*
COc1ccccc1-c1ccc(C(=O)N2CCC(N[S+](C)(=O)[O-])CC2)cc1 | . | -26.7% | . | -19.8%
CC(C)CCNC(=O)c1c(-c2cccnc2)cc(=O)n2c1CCCC2 | . | -27.7% | . | -18.2%
O=C(Cc1ccc(F)cc1)N1CCCN(c2ccnc3ccnn23)CC1 | . | -32.2% | . | -23.8%
CNC(=O)CCn1ncc2cc(OC3CCc4cccc(-c5ccc(OC)cc5)c43)ccc21 (stereo not drawn) | i | 50.1µM* | -18.7%[70.6 µM] | 79.4µM*
Cc1ccccc1CN1CCCC(CCNS(=O)(=O)C2CC2)C1 (stereo not drawn) | i | -1.0% | -0.9% | -11.5%
Cc1ccc(-c2cccc(CN3CCCC(NC(=O)C(C)(C)C)C3)c2)cc1Cl (stereo not drawn) | . | -26.5% | . | ?
COc1cccc(OC)c1C(=O)NC1CC(=O)N(CCc2ccc(F)cc2)C1 (stereo not drawn) | i | -21.2% | 0.8% | -9.0%
